MARV entry inh: qHTS for inhibitors of binding or entry into cells for Marburg Virus. Marburg virus pseudotyped entry inhibition, cell reporter. Potency, µM (doses to about 37.8 µM), inactives show at the top dose activity change, negative = inhibition, usual class: inhibitors. 300,000 tested, 1.8% active; calls by dose curve; tested in HEK293 cells; note: potency is the fitted concentration of half-maximal effect; % is set by controls: 0 for no effect and ±100 for the full control effect
HCV inhibitor: qHTS Assay for Inhibitors of Hepatitis C Virus (HCV) | 340,000 tested, 3.4% active | Potency, µM (top dose mostly 41.8 µM), for the others: top-dose activity change, negative = inhibition, hits mostly inhibitors | Huh7.5.1 HCVcc-Cre infection, luciferase reporter, 44 h; note: potency is the fitted concentration of half-maximal effect; % is set by controls: 0 for no effect and ±100 for the full control effect
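Cells seeded at 1,000/well and cultured 4 h, then compounds added followed by HCVcc-Cre virus (~0.5 moi). After 44 h further culture, luciferase substrate was added, plates held 15 min at room temperature, and luminescence read for 15 sec.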
FMDV antiviral: High Throughput Screening for Foot and Mouth Disease Virus Antivirals; Potency, µM (highest dose often 57.9 µM), for inactives: top-dose activity change, negative = inhibition, most hits filed as inhibitors; AID 1159524, 2015; FMDV antiviral cell-based qHTS; 410,000 tested, 1.2% active; calls by dose curve; tested in HEK293T cells; note: read-out not given here; potency is the fitted concentration of half-maximal effect; % is set by controls: 0 for no effect and ±100 for the full control effect; nearly all actives have a fitted effect of over 45% in size
Shiga inhibitor: A qHTS for Small Molecule Inhibitors of Shiga Toxin; Vero cells, Shiga toxin protein synthesis inhibition reporter; inhibition, % at 38.7 µM; 290,000 tested, 9.2% active; AID 2315, 2010; in the data active = inhibition mostly above about 28%, no sharp cut-off; inactive = mostly below about 43%; note: 0% is about no effect
CHX counter: Cycloheximide Counterscreen for Small Molecule Inhibitors of Shiga Toxin. cell reporter, cycloheximide protein synthesis inhibition counterscreen. AID 2314, 2010. max response, %. 300,000 tested, 12% active; in the data active = max response mostly above about 13%, no sharp cut-off; inactive = mostly below about 14%; note: read at 38.3 µM for the half of the compounds with a filed dose; 0% is about no effect
Lassa entry inh: qHTS for Inhibitors of binding or entry into cells for Lassa Virus; Lassa virus pseudotype entry inhibition, cell reporter; 300,000 tested, 1.2% active; Potency, µM (doses to about 37.9 µM), for the others: at the top dose activity change, negative = inhibition, actives largely listed as inhibitors; AID 540256, 2011; calls by dose curve; tested in HEK293 cells; note: potency is the fitted concentration of half-maximal effect; % is set by controls: 0 for no effect and ±100 for the full control effect; nearly all actives have a fitted effect of over 50% in size
HCV inh confirm: qHTS Assay for Inhibitors of Hepatitis C Virus (HCV): Confirmation Assay for Cherry-picked Compounds | shares compounds with HCV inhibitor | HCVcc-Cre infectious virus cell assay, luciferase, inhibition | Potency, µM (titrated, usually from 41.8 µM), for inactives: at the top dose activity, negative = inhibition, most hits filed as inhibitors | 640 tested, 78% active; note: potency is the fitted concentration of half-maximal effect; nearly all actives have a fitted effect of over 80% in size
HCV host tox: qHTS Assay for Inhibitors of Hepatitis C Virus (HCV): Cytotoxicity Counterscreen for Cherry-picked Compounds; shares compounds with HCV inhibitor; HCV host cell line cytotoxicity counterscreen; Potency, µM (highest dose often 41.8 µM), for the others: at the highest dose activity change, negative = cytotoxicity, usual class: inhibitors; 640 tested, 22% active; AID 720576, 2013;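 note: potency is the fitted concentration of half-maximal effect; 44 h compound exposure; % is set by controls: 0 for no effect and ±100 for the full control effect; nearly all actives have a fitted effect of over 55% in size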
Numbers without * were called inactive; [ ] = remark or other dose. Shown are actives, neighbours in structure and some others; about 13% of the full set was active somewhere. Unless noted, calls come from the whole dose curve; as a rule, active = well fitted curve in the direction sought with a large enough effect; inconclusive = small, poorly fitted or top-dose-only effect, or another doubt; inactive = no such curve, though single readings can be large; an effect the other way counts as inactive or inconclusive.

Screening c1cncc(-c2nc(N3CCOCC3)c3c4c(sc3n2)CCC4)c1 returned MARV entry inh inconclusive, HCV inhibitor inconclusive, FMDV antiviral -26.3%, Shiga inhibitor 2.2, CHX counter 1.8 and Lassa entry inh 1.5%.
`COc1ccc(S(=O)(=O)n2nc(OC(=O)c3c(-c4ccccc4Cl)noc3C)cc2N)cc1` gave MARV entry inh -0.3%, HCV inhibitor -0.5%, FMDV antiviral inconclusive, Shiga inhibitor -6.4, CHX counter 7.2 and Lassa entry inh 2.4%.
For COc1cc2c(cc1NC(=O)C(Cl)Cl)-c1ccc(NC(=O)C(Cl)Cl)cc1C2 the results were MARV entry inh inconclusive, HCV inhibitor inconclusive, FMDV antiviral 2.0%, Lassa entry inh inconclusive, HCV inh confirm 17.7µM* and HCV host tox inconclusive.
For CC(C)N(C(=O)Nc1ccc2nsnc2c1)C(C)C the results were HCV inhibitor 4.47µM*, FMDV antiviral 0.1%, Shiga inhibitor 35.5, CHX counter 18.4, HCV inh confirm -16.3% and HCV host tox 35.4%.
COc1ccc(NC(=O)/C(Cl)=C(/Cl)S(=O)Cc2ccccc2)cn1 (configuration not stated) was read as MARV entry inh inconclusive, HCV inhibitor 0.794µM*, FMDV antiviral 6.31µM*, Shiga inhibitor 24.0, CHX counter 47.7*, Lassa entry inh 1.58µM*, HCV inh confirm 6.28µM* and HCV host tox 6.28µM*.
`CCN(CC)S(=O)(=O)c1ccc(Oc2ccc(S(=O)(=O)N(CC)CC)cc2)cc1` gave MARV entry inh inconclusive, HCV inhibitor 2.82µM*, FMDV antiviral inconclusive, Shiga inhibitor -7.9, CHX counter -2.9, Lassa entry inh 14.6µM*, HCV inh confirm 2.5µM* and HCV host tox 2.8µM*.
Screening COc1ccc(NC(=O)C2CCCCN2N)cc1OCC(C)C (configuration not stated) returned MARV entry inh -29.4%, HCV inhibitor inconclusive, Shiga inhibitor 1.9, CHX counter -2.0, Lassa entry inh 20.8%, HCV inh confirm inconclusive and HCV host tox 38.0%.
O=C(/C=C/c1ccco1)N(c1ccccn1)c1ccccn1 was read as MARV entry inh 19.0%[46.1 µM], HCV inhibitor 22.9%, FMDV antiviral -0.4%, Shiga inhibitor -11.2, CHX counter -1.6 and Lassa entry inh 1.5%.
`Cc1ccc(-c2csc3ncnc(N4CCN(Cc5ccccc5)CC4)c23)cc1` gave HCV inhibitor inconclusive, FMDV antiviral inconclusive, Shiga inhibitor -5.1 and CHX counter 1.1.
Screening C[C@H](CCC(=O)O)[C@H]1CC[C@H]2[C@H]3C(CC[C@]12C)[C@@]1(C)CC[C@@H](O)C[C@H]1C[C@H]3O (some centres not stated) returned FMDV antiviral -3.9%.
`Cc1ccc(-c2csc(Cc3nc(-c4cc5ccccc5oc4=O)cs3)n2)cc1` gave MARV entry inh inconclusive, HCV inhibitor 5.01µM*, Shiga inhibitor -45.5, CHX counter -4.3, Lassa entry inh -53.8%, HCV inh confirm 4.99µM* and HCV host tox 6.28µM*.
COc1ccc(NC(=O)Cc2nnc(SCC(=O)NC3CCCCC3)n2C)cc1 was read as MARV entry inh -2.4%[46.1 µM], HCV inhibitor 3.2%, FMDV antiviral 4.0%, Shiga inhibitor -4.1, CHX counter -4.4 and Lassa entry inh -0.4%.
Screening Cc1ccc(NCC(=O)N/N=C\c2ccc([N+](=O)[O-])o2)cc1 returned MARV entry inh inconclusive, HCV inhibitor 3.16µM*, Shiga inhibitor -5.0, CHX counter 0.9, Lassa entry inh -29.3%, HCV inh confirm 14.1µM* and HCV host tox inconclusive.
Screening CCOC(=O)c1ccc(NC(=S)N(CCCN2CCCC2)Cc2cccs2)cc1 returned MARV entry inh inconclusive, HCV inhibitor inconclusive, FMDV antiviral 40.7%, Shiga inhibitor -10.3, CHX counter -2.1, HCV inh confirm inconclusive and HCV host tox 22.0%.
Screening C=CCNc1nc(N)c([N+](=O)[O-])c(Nc2ccccc2OC)n1 returned MARV entry inh -13.5%[46.1 µM], HCV inhibitor 6.31µM*, FMDV antiviral -16.6%, Shiga inhibitor -11.3, CHX counter 1.8, Lassa entry inh -12.1%[46.1 µM], HCV inh confirm 22.3µM* and HCV host tox 52.7%.
Screening C=CCN1C(=O)NC(=O)/C(=C\c2ccc(-c3ccccc3[N+](=O)[O-])o2)C1=O returned MARV entry inh -13.9%[46.1 µM], HCV inhibitor 0.7%, FMDV antiviral inconclusive, Shiga inhibitor 18.2, CHX counter -4.2 and Lassa entry inh 4.7%.
`CC(=O)OC1CCC2(C)C(=CCC3C2CCC2(C)C3CC3ON=C(C)C32)C1` (configuration not stated) gave MARV entry inh 5.2%[46.1 µM], HCV inhibitor 1.3%, FMDV antiviral -9.2% and Lassa entry inh 3.2%[46.1 µM].
For O=C(C[C@H]1C/C=C\C[C@@H](Cc2ccc(F)cc2)C(=O)OC[C@H]2CCCN2C1=O)NCCO the results were HCV inhibitor 3.2% and FMDV antiviral -17.3%.
CCn1c(=NC(=O)C2COc3ccccc3O2)sc2c(C)ccc(OC)c21 (configuration not stated) was read as HCV inhibitor inconclusive, FMDV antiviral inconclusive, Shiga inhibitor -11.4, CHX counter 7.4, HCV inh confirm 12.5µM* and HCV host tox 35.9%.
`Cc1ccc(S(=O)(=O)NCc2ccncc2)c(C)c1C` gave MARV entry inh inconclusive, HCV inhibitor 0.794µM*, FMDV antiviral -10.5%, Shiga inhibitor 18.5, CHX counter 4.4, Lassa entry inh -14.5%[46.1 µM], HCV inh confirm 0.79µM* and HCV host tox -94.8%.
Screening Cc1ccc(NC2=C/C(=N\S(=O)(=O)c3cccs3)c3ccccc3C2=O)c(C)c1 returned MARV entry inh inconclusive, HCV inhibitor 5.62µM*, FMDV antiviral 25.1µM*, Shiga inhibitor 6.8, CHX counter 12.9*, Lassa entry inh inconclusive, HCV inh confirm 2.5µM* and HCV host tox 3.53µM*.
Screening O=C(COc1cc2oc(=O)c3c(c2cc1Cl)CCC3)Nc1ccc(CN2CCOCC2)cc1 returned MARV entry inh 24.5%[46.1 µM], HCV inhibitor 6.7%, FMDV antiviral -0.1%, Shiga inhibitor -5.2, CHX counter 3.4 and Lassa entry inh inconclusive.
Screening Cn1c(SCC(=O)NCC2COc3ccccc3O2)nnc1C(F)(F)F (configuration not stated) returned MARV entry inh 16.5%, HCV inhibitor 10.2%, FMDV antiviral -8.7% and Lassa entry inh -6.6%.

Screens deposited in PubChem by National Center for Advancing Translational Sciences (NCATS).
